# Source: PubChem BioAssay (National Center for Advancing Translational Sciences (NCATS))
# Pf growth 48h: Primary qHTS for delayed death inhibitors of the malarial parasite plastid, 48 hour incubation; P. falciparum luciferase growth in erythrocytes, 48 h; Potency, µM (highest dose often 28.7 µM), for inactives: top-dose activity change, negative = inhibition, usual class: inhibitors; 310,000 tested, 5.9% active; AID 504832, 2011; also: potency is read from the fitted curve at half-maximal effect; % is scaled to controls: 0 for no effect and ±100 for the full control effect
#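 Compounds are pin-transferred into medium, infected erythrocytes (2% hematocrit, 0.1% parasitemia final) are added, and plates sit one parasite generation at 37 C in 5% CO2. Detection reagent is then added and luminescence measured.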
# Shiga inhibitor: A qHTS for Small Molecule Inhibitors of Shiga Toxin; AID 2315, 2010; Vero cells, Shiga toxin protein synthesis inhibition reporter; 290,000 tested, 9.2% active; inhibition, % at 38.7 µM; in the data active = inhibition mostly above about 28%, no sharp cut-off; inactive = mostly below about 43%; also: 0% is about no effect
# Pf growth 96h: Primary qHTS for delayed death inhibitors of the malarial parasite plastid, 96 hour incubation | Potency, µM (titrated, usually from 28.7 µM), for the others: at the top dose activity change, negative = inhibition, most hits filed as inhibitors | AID 504834, 2011 | 320,000 tested, 6.9% active | P. falciparum luciferase reporter growth, 96 h; also: potency is read from the fitted curve at half-maximal effect; % is scaled to controls: 0 for no effect and ±100 for the full control effect
#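 Compounds incubated with erythrocytes infected by luciferase-expressing P. falciparum (2% hematocrit, 0.05% parasitemia final) for 96 hours, 37 C in 5% CO2. Growth inhibition scored as decreased luciferase luminescence.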
# Cycloheximide cs: Cycloheximide Counterscreen for Small Molecule Inhibitors of Shiga Toxin; cell reporter, cycloheximide protein synthesis inhibition counterscreen; max response, %; 300,000 tested, 12% active; AID 2314, 2010; in the data active = max response mostly above about 13%, no sharp cut-off; inactive = mostly below about 14%; also: read at 38.3 µM for the half of the compounds with a filed dose; 0% is about no effect
# Active calls of the source: *; i = inactive; ? = inconclusive; . = not tested or not shown; + = active, no number; [ ] = dose if it differs, or a comment. Compounds with a hit are over-represented: about 21% of the library has one in this group of screens. Unless noted, calls follow the shape of the dose curve; as a rule, active = well fitted inhibition curve with a large enough effect; inconclusive = small, poorly fitted or top-dose-only effect, or another doubt; inactive = no such curve, though single readings can be large or run the other way.
SMILES,Pf growth 48h,Shiga inhibitor,Pf growth 96h,Cycloheximide cs
Cn1cc([N+](=O)[O-])c(C(=O)Nc2cc(Oc3ccccc3)cc([N+](=O)[O-])c2)n1,17.8%,-7.6,?,-2.8
CN(C(=O)CSc1nnc(-c2ccco2)o1)C1CCCCC1,69.6%,59.0,120.1%,13.3
CCc1nnc(NC(=O)CSc2ncc(-c3ccccc3)[nH]2)s1,23.8%,20.0,.,38.0*
O=C(Nc1ccsc1C(=O)NC1CCCCC1)c1ccccc1,7.38µM*,-7.4,?,1.9
COC(=O)CSc1nc2nc(C)c(Br)cc2[nH]1,14.1%,9.0,.,0.8
O=C(CONS(=O)(=O)c1ccc(Cl)cc1)NCCNc1ncc(C(F)(F)F)cc1Cl,-11.3%,-12.9,18.4%,-2.4
N/C(=N\OC(=O)c1ccc(Br)cc1)c1ccccc1,-58.3%,144.0*,i,66.4*
CC1=NN(C(N)=S)C(=O)C1N=Nc1ccccc1C(=O)O (configuration not stated),0.0%,.,-10.2%,-2.6
CN(C)c1ccc(/C=N/NC(=O)c2ccco2)cc1,79.7%,73.1,481.3%,40.6*
COc1cc2cc(CN(Cc3nnnn3Cc3ccco3)C3CCCCC3)c(=O)[nH]c2cc1OC,8.28µM*,-14.5,.,5.3
Cc1ccnc(NC(=O)C2CCN(S(=O)(=O)c3ccc(C)c(C)c3)CC2)c1,34.0%,.,-57.1%,.
CN(CCC#N)CC(=O)Nc1ccc(S(N)(=O)=O)cc1,18.0%,-11.1,14.2%,7.8
O=C(NC1CCCC1)C(c1cccnc1)N(C(=O)c1csnn1)c1ccccc1 (configuration not stated),10.0%,-5.6,-7.4%,-7.8
O=C(/C(C=Nc1ccc(Br)cc1)=C(/O)c1ccco1)C(F)(F)F,227.5%,+,2.94µM*,41.7*
O=C(Nc1ccc2nsnc2c1)c1ccc2c(c1)OCO2,171.0%,63.9*,?,31.5*
COc1ccc(CNc2oc(-c3ccccc3)nc2C#N)cc1,20.2%,21.3,8.28µM*,21.7*
O=C(O)CC1CCC(=C(Cl)Cl)C1 (configuration not stated),-1.1%,-14.4,11.7µM*,-3.9
CC1(c2ccccc2)NC(=O)N(CC(=O)N2CCN(S(=O)(=O)c3ccccc3[N+](=O)[O-])CC2)C1=O (configuration not stated),-14.2%,-3.8,32.4%,0.8
CCc1ccc2c(c1)C(=O)c1ccccc1C2=O,256.5%,14.0*,-20.5%,42.9*
CCOc1ccc(NC(=O)CCNS(=O)(=O)c2ccc3c(c2)CCC(=O)N3)cc1,1.9%,-18.2,-6.4%,-4.8
COc1ccc(C(=O)NC(=S)N(Cc2ccccc2)Cc2ccccc2)cc1,30.8%,143.9*,?,31.8*
O=C(Nc1ccc2nc(N3CCOCC3)sc2c1)c1ccccc1,?,.,-1.5%,.
O=C(Nc1ccccc1N1CCOCC1)c1cc2c(s1)CCCCC2,14.4%,52.7*,35.2%,39.7*
O=[N+]([O-])c1ccc(O)c(-c2nn[nH]n2)c1,20.8%,53.1*,.,37.4*
CCO/C(C)=N/n1c2nc3ccccc3nc2c2c(=O)n(Cc3ccccc3Cl)c(C)nc21,0.738µM*,13.7,?,2.0
SMILES,Pf growth 48h,Shiga inhibitor,Pf growth 96h,Cycloheximide cs
Cc1ccc(/C=C2\C(=O)Nc3ccccc32)o1,34.8%,21.1,90.2%,17.5*
CC(C)COc1ccc(C(=O)N2C(=O)c3ccc(N)cc3C2=O)cc1,50.9%,-5.1,106.3%,-1.2
O=C(Nc1cccc(F)c1)C1CCN(C(=O)N2CCOc3ccccc32)CC1,-12.8%,-7.6,9.5%,-3.3
CC(C)=CCN1CCN(Cc2ccc(C)s2)CC1CCO (configuration not stated),1.2%,-1.7,?,-2.7
O=C1[C@@H]2Cc3c([nH]c4ccccc34)C(c3cccc([N+](=O)[O-])c3)N2C(=O)CN1C1CCN(Cc2ccccc2)CC1 (some centres not stated),9.28µM*,19.9,14.7µM*,3.2
C/C(Cn1cnc([N+](=O)[O-])n1)=N\NC(=O)c1ccc(Br)cc1,11.0%,44.0*,-12.0%,18.4*
Cc1ccc(-n2c(C)cc(C(=O)COC(=O)c3c(C)noc3C)c2C)cc1,227%,104*,389%,39*
CN(Cc1ccccc1)c1ccc(C(CC(N)=O)NC(=O)c2ccc(Br)cc2)cc1[N+](=O)[O-] (configuration not stated),?,11.9,-8.2%,-1.1
Cc1cccc2sc(NC(=O)CN(C)S(=O)(=O)c3ccc(Br)s3)nc12,16.0%,21.2,?,14.6
Cc1cc(NC(=O)CSc2nc3ccsc3c(=O)n2CCCCC(=O)O)no1,12.2%,5.5,4.65µM*,-7.3
COc1ccc(C(=O)CN2C(=O)c3ccccc3C2=O)cc1,110.0%,57.6*,108.7%,30.2*
Cc1c(NC(=O)Nc2cccc(Cl)c2Cl)c(=O)n(-c2ccccc2)n1C,17.4%,-13.5,-5.5%,-4.3
C[n+]1cc(C(=O)N2CCCCC2)ccc1/C=C/c1c[nH]c2ccccc12,?,7.2,0.415µM*,9.0
CC(O)(c1ccc(Cl)cc1)c1ccc(Cl)cc1,.,7.3,.,2.8
CCCNS(=O)(=O)c1ccc(OCC(=O)N2CCOCC2)cc1,-14.5%,9.0,21.8%,-1.5
CCN(CC)C(=O)CSc1nnc(-c2ccco2)o1,133.3%,46.6*,217.6%,23.1*
CCCc1cc(=O)oc2cc(OCc3ccc(C(=O)O)o3)ccc12,20.9%,-0.3,19.4%,5.9
CC(=O)c1sc(NC(=O)C2CCCN2S(=O)(=O)c2ccccc2F)nc1C (configuration not stated),7.0%,.,2.3%,.
Cc1ccccc1CSCC(=O)NC(=O)NCc1ccco1,49.3%,11.9,6.57µM*,16.0*
Cc1ccc(-c2nnn(CC(=O)N(CC(=O)NCc3ccccc3)c3cccc(C)c3C)n2)o1,14.7µM*,-2.3,?,-3.1
CC1(C(=O)Nc2nnc(C(C)(C)C)s2)Cc2ccccc2C(=O)O1 (configuration not stated),-10.2%,3.2,?,-0.6
Clc1ccc(Cn2ccc(C3CC3)n2)cc1,87.7%,65.9*,97.9%,31.2*
Cc1cccc(N2CCN(c3ccc4cc(S(=O)(=O)N5CCCCC5)ccc4n3)CC2)c1C,11.7µM*,-2.7,?,-0.4
CC(C)COc1ccc(C(=O)Nc2ccc(NC(=O)c3ccco3)c(Cl)c2)cc1,.,6.5,393.6%,13.5
Cc1ccc(N2C(=O)CC(Sc3ccccc3C(=O)O)C2=O)cc1C (configuration not stated),13.6%,15.8,84.6%,-2.5
Cc1cccc(Nc2c3c(nc4ccccc24)CCC3)c1,11.7µM*,-5.7,?,-2.3
O=C(NNC(=O)c1c(O)c2ccccc2[nH]c1=O)c1ccccc1Br,21.7%,-7.9,27.6%,-3.8
O=C(NCC1CCCN(Cc2ccc3nonc3c2)C1)c1ccc(F)cc1 (configuration not stated),-13.8%,-12.9,-21.0%,-0.7
Cc1cc(NC(=O)C(C)Oc2ccc(Cl)cc2Cl)n(-c2ccccc2)n1 (configuration not stated),.,-12.8,5.86µM*,0.9
Cc1ccc(S(=O)(=O)/N=C(/Nc2ccc([N+](=O)[O-])cc2)c2ccccc2)cc1,56.9%,-7.4,-5.1%,5.4
